About 7,900 targets were measured; listed, in parts, are those with a hit and a random draw of the rest. About 0.6% of all pairs of compound and target were hits.
What was measured:
Assay in all cases: log2 fold change, soluble protein after heating vs DMSO (PISA); higher = thermal stabilisation; K562 cells, 10 uM, 30 min; active = over 0.2 and 3.5 SD of the protein, either way, in both replicates (recomputed)
[1] = compound: CN1CCN(CCOc2cc(OC3CCOCC3)c3c(Nc4c(Cl)ccc5c4OCO5)ncnc3c2)CC1 [saracatinib]
Summary of the method: (§1)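 K562 cells at 2×10^6 cells/mL were treated with 10 μM compound for 30 min. Aliquots were heated for 3 min across 48°C-58°C, pooled, and extracted in PBS with 0.5% NP-40 at 4°C; soluble protein was the supernatant after 21,000xg for 90 min. Soluble protein was quantified by TMTpro 16plex LC-MS/MS with channel sums equalised, and reported as log2 fold change in thermal stability against DMSO controls, with values from duplicates.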

[2] = compound: CN1CCN(c2nc(C3=C(c4c[nH]c5ccccc45)C(=O)NC3=O)c3ccccc3n2)CC1 [sotrastaurin]
Summary of the method: as §1

[3] = compound: CN1CC[C@H](c2c(O)cc(O)c3c(=O)cc(-c4ccccc4Cl)oc23)[C@H](O)C1 [alvocidib]
Summary of the method: as §1

[4] = compound: CN1CCc2c(c3ccccc3n2Cc2ccc(C(=O)NO)cc2)C1 [Tubastatin A]
Summary of the method: as §1

[5] = compound: CNC(=O)C1=CC=CC=C1NC2=NC(=NC=C2Cl)NC3=C(C=C(C=C3)N4CCOCC4)OC
Summary of the method: as §1

[6] = compound: CNC(=O)c1ccc(Nc2ncc(C(F)(F)F)c(NCc3nccnc3N(C)S(C)(=O)=O)n2)cc1 [defactinib]
Summary of the method: as §1

[7] = compound: CNCc1ccc(-c2[nH]c3cc(F)cc4c3c2CCNC4=O)cc1 [rucaparib]
Summary of the method: as §1

[8] = compound: CNc1nc(-c2ccc3c(N)n[nH]c3c2)cc(N2C[C@@H](C(=O)NC3CCCCC3)CC[C@H]2C)n1
Summary of the method: as §1

[9] = compound: COC(=O)N[C@@H](C)CNc1nccc(-c2cn(C(C)C)nc2-c2cc(Cl)cc(NS(C)(=O)=O)c2F)n1 [encorafenib]
Summary of the method: as §1

[10] = compound: COC(=O)[C@H](CCSC)NC(=O)C1=C(C=C(C=C1)NC[C@H](CS)N)C2=CC=CC=C2
Summary of the method: as §1

[11] = compound: COC1=CC=C(C=C1)CN2C=CC3=C2C=C(C=C3)C(=O)NO
Summary of the method: as §1

[12] = compound: CON(C)C(=O)N1N=C(c2cc(F)ccc2F)S[C@@]1(CCCN)c1ccccc1 [filanesib]
Summary of the method: as §1

[13] = compound: CO[C@H]1C[C@@H]2CC[C@@H](C)[C@@](O)(O2)C(=O)C(=O)N2CCCC[C@H]2C(=O)O[C@H]([C@H](C)C[C@@H]2CC[C@H](n3cnnn3)[C@H](OC)C2)CC(=O)[C@H](C)/C=C(\C)[C@@H](O)[C@@H](OC)C(=O)[C@H](C)C[C@H](C)/C=C/C=C/C=C/1C [zotarolimus]
Summary of the method: as §1

[14] = compound: COc1cc(C(=O)O)ccc1NC(=O)[C@@H]1N[C@@H](CC(C)(C)C)[C@](C#N)(c2ccc(Cl)cc2F)[C@H]1c1cccc(Cl)c1F [idasanutlin]
Summary of the method: as §1

[15] = compound: COc1cc(Nc2ncc3c(n2)-c2ccc(Cl)cc2C(c2c(F)cccc2OC)=NC3)ccc1C(=O)O [alisertib]
Summary of the method: as §1

[16] = compound: COc1cc2nc(-c3cc(F)ccc3O)nc(N[C@@H]3CNC[C@H]3C(C)(C)O)c2cc1OC
Summary of the method: as §1

[17] = compound: COc1cc2ncnc(Nc3ccc(F)c(Cl)c3)c2cc1OCCCN1CCOCC1 [gefitinib]
Summary of the method: as §1

[18] = compound: COc1cccc2cc(-c3nc([C@H]4CC[C@H](C(=O)O)CC4)n4ncnc(N)c34)[nH]c12
Summary of the method: as §1

[19] = compound: CS(=O)(=O)CCNCc1ccc(-c2ccc3ncnc(Nc4ccc(OCc5cccc(F)c5)c(Cl)c4)c3c2)o1 [lapatinib]
Summary of the method: as §1

[20] = compound: CS(=O)(=O)N1CCN(Cc2cc3nc(-c4cccc5[nH]ncc45)nc(N4CCOCC4)c3s2)CC1 [pictilisib]
Summary of the method: as §1

Measured: log2 fold change

SRPRB (UniProt Q9Y5M8)
UniProt Q9Y5M8, sequence (Q9Y5M8 whole entry, looked up): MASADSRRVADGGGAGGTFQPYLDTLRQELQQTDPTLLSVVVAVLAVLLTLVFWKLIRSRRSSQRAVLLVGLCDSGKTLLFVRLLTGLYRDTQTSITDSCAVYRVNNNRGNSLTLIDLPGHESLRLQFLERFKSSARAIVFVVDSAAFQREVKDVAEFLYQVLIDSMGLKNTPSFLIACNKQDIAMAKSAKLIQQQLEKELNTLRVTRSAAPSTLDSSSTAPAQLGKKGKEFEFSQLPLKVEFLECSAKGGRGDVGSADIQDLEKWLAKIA
inactive: [1] -0.03 | [2] -0.036 | [3] 0.002 | [4] 0.004 | [5] 0.087 | [6] 0.026 | [7] 0.151 | [8] 0.032 | [9] -0.013 | [10] -0.064 | [11] 0.133 | [12] -0.076 | [13] 0.018 | [14] -0.11 | [15] -0.021 | [16] 0.136 | [17] -0.001 | [18] -0.03 | [19] 0.048 | [20] -0.022

TAOK3 (UniProt Q9H2K8)
UniProt Q9H2K8, sequence (Q9H2K8 whole entry, looked up): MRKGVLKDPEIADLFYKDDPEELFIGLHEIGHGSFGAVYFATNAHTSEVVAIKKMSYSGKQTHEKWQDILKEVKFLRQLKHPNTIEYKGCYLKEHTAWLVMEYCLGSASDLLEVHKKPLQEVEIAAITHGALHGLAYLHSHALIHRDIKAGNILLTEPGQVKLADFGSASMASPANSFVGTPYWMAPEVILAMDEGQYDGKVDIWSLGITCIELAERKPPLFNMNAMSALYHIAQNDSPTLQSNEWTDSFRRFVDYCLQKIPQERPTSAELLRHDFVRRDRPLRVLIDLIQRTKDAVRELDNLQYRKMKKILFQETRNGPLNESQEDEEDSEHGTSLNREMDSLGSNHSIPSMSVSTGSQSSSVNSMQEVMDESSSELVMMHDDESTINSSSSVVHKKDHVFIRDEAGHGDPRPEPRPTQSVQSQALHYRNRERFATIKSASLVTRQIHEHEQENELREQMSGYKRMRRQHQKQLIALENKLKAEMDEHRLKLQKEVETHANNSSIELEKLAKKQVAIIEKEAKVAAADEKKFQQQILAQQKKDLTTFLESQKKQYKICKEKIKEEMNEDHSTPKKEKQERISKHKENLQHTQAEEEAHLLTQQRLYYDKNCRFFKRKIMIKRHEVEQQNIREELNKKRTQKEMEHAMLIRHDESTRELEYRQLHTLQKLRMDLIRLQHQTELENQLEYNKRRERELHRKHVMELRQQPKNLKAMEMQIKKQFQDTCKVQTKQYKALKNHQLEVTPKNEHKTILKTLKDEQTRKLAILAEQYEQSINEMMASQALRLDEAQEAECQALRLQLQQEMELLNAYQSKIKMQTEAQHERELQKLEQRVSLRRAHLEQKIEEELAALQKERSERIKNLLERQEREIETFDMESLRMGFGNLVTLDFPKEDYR
inactive: [1] -0.002 | [2] -0.089 | [3] -0.062 | [4] 0.042 | [5] -0.031 | [6] -0.109 | [7] -0.013 | [8] 0.019 | [9] 0.052 | [10] -0.044 | [11] 0.047 | [12] 0.014 | [13] 0.002 | [14] -0.003 | [15] -0.038 | [16] -0.049 | [17] 0.001 | [18] -0.011 | [19] 0.061 | [20] -0.001

TGFBI (UniProt Q15582)
UniProt Q15582, sequence (Q15582 whole entry, looked up): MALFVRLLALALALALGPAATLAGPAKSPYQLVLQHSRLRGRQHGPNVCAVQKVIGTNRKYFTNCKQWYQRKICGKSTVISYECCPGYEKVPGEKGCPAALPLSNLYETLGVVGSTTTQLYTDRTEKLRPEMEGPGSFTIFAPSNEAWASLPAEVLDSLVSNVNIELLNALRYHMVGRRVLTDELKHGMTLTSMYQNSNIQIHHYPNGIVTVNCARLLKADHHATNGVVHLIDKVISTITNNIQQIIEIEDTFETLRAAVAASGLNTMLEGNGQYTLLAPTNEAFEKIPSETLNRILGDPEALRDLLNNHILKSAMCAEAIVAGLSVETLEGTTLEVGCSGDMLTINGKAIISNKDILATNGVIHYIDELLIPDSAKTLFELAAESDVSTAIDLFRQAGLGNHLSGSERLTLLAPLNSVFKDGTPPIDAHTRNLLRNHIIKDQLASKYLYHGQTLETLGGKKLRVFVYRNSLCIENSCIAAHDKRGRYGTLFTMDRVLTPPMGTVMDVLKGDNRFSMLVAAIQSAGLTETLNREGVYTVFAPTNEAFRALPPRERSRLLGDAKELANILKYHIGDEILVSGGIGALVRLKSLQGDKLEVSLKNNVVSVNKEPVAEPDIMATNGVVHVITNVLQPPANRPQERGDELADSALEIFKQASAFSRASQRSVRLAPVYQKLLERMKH
inactive: [1] 0.017 | [2] 0.171 | [3] 0.054 | [4] -0.005 | [5] -0.014 | [6] -0.037 | [7] -0.06 | [8] -0.113 | [9] 0.006 | [10] 0.098 | [11] 0.063 | [12] -0.054 | [14] 0.084 | [15] -0.012 | [16] -0.003 | [17] -0.029 | [18] 0.15 | [19] 0.018 | [20] -0.083
active: [13] -0.892

SLC30A7 (UniProt Q8NEW0)
UniProt Q8NEW0, sequence (Q8NEW0 whole entry, looked up): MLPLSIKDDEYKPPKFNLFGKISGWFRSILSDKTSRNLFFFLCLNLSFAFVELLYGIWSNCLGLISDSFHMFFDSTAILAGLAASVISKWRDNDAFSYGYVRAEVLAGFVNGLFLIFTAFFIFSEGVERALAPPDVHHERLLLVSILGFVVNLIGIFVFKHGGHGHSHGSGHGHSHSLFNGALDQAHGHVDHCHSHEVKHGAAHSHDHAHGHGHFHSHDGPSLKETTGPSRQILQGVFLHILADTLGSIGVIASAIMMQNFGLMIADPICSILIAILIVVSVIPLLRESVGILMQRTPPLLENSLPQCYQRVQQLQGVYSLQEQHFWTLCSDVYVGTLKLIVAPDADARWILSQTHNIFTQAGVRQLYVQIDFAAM
inactive: [1] 0.077 | [2] 0.101 | [3] -0.105 | [4] -0.107 | [5] 0.016 | [6] -0.051 | [7] 0.02 | [8] -0.026 | [9] 0.059 | [10] 0.029 | [11] -0.105 | [12] -0.086 | [13] -0.025 | [14] -0.121 | [15] -0.019 | [16] 0.088 | [17] 0.017 | [18] 0.184 | [19] -0.013 | [20] 0.028

SLC38A2 (UniProt Q96QD8)
UniProt Q96QD8, sequence (Q96QD8 whole entry, looked up): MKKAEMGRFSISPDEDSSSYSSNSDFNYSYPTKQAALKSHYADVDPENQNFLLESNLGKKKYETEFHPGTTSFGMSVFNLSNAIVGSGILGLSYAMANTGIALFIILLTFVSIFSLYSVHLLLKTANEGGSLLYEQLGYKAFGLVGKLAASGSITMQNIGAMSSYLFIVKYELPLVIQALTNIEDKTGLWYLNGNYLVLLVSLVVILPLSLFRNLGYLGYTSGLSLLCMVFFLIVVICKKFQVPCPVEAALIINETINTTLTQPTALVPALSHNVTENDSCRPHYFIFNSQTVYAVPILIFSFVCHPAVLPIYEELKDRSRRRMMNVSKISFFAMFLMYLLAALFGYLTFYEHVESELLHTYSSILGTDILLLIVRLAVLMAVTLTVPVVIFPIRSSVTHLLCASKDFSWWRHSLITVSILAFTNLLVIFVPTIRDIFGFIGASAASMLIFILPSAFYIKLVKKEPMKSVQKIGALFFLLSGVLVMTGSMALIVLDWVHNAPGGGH
inactive: [1] -0.007 | [2] 0.027 | [3] 0 | [4] -0.043 | [5] 0.004 | [6] -0.034 | [7] -0.044 | [8] -0.188 | [9] 0.045 | [10] -0.024 | [11] -0.041 | [12] -0.205 | [13] 0.048 | [14] 0.011 | [15] -0.019 | [16] -0.122 | [17] -0.099 | [18] 0.097 | [19] -0.055

SUPT5H (UniProt O00267)
inactive: [1] -0.01 | [2] -0.021 | [3] -0.075 | [4] 0.007 | [5] -0.004 | [6] -0.126 | [7] -0.062 | [8] 0.039 | [9] 0.076 | [10] -0.017 | [11] 0.02 | [12] -0.005 | [13] 0.042 | [14] -0.062 | [15] -0.003 | [16] 0.058 | [17] 0.028 | [18] 0.027 | [19] -0.006 | [20] 0.05

SQSTM1 (UniProt Q13501)
UniProt Q13501, sequence (Q13501 whole entry, looked up): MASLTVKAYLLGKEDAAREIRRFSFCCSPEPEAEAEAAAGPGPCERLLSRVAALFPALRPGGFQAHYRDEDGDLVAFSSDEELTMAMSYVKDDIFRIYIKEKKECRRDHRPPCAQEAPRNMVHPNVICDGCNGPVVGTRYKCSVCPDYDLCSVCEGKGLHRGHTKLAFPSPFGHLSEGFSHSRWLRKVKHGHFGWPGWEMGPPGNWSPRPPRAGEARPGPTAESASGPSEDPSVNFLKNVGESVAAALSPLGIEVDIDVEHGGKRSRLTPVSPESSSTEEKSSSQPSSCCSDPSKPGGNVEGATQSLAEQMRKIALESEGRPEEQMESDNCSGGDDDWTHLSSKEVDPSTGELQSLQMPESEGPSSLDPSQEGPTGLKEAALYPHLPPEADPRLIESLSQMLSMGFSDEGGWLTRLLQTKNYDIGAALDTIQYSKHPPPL
inactive: [1] -0.038 | [2] -0.073 | [3] -0.149 | [4] -0.022 | [5] -0.024 | [6] -0.074 | [7] -0.021 | [8] -0.048 | [9] 0.012 | [10] 0.051 | [11] 0.047 | [12] 0.011 | [13] -0.167 | [14] 0.072 | [15] -0.016 | [16] -0.136 | [17] -0.022 | [18] 0.058 | [19] -0.012 | [20] -0.112

ST6GAL1 (UniProt P15907)
UniProt P15907, sequence (P15907 whole entry, looked up): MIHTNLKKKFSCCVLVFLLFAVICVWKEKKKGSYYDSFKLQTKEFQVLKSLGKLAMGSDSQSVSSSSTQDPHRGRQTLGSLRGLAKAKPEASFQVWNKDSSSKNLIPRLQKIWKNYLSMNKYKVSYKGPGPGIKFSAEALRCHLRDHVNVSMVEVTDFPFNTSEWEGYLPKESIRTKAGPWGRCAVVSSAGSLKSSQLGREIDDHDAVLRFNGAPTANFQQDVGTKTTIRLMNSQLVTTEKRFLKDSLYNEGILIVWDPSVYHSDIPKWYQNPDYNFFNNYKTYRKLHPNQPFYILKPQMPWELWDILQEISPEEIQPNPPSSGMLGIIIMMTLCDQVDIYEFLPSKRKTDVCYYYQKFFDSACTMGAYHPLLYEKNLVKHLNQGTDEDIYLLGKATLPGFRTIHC
active: [12] 0.224
inactive: [1] -0.001 | [2] 0.018 | [3] 0.006 | [4] 0.026 | [5] 0.159 | [6] -0.03 | [7] 0.004 | [8] 0.05 | [9] 0.037 | [10] -0.08 | [11] 0.013 | [13] 0.051 | [14] 0.066 | [15] -0.085 | [16] 0.046 | [17] 0.095 | [18] -0.003 | [19] 0.116 | [20] 0.063

SLC35A1 (UniProt P78382)
UniProt P78382, sequence (P78382 whole entry, looked up): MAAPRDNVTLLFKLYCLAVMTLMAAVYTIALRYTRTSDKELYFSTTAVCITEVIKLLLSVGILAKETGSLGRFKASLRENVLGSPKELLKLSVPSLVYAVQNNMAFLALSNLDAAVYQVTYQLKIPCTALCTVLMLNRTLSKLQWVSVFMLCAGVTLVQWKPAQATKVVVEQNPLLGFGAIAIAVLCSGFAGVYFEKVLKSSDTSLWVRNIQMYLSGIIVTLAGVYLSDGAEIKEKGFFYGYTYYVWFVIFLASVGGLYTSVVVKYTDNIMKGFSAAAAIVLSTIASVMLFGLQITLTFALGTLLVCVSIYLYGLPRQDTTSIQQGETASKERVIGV
inactive: [1] 0.038 | [2] 0.015 | [3] 0.006 | [4] -0.038 | [5] -0.016 | [6] -0.198 | [7] 0.048 | [8] -0.112 | [9] 0.043 | [10] -0.211 | [11] 0.048 | [12] -0.021 | [13] -0.138 | [14] -0.051 | [15] -0.063 | [16] -0.097 | [17] 0.06 | [18] 0.06 | [19] -0.028

SLC7A6 (UniProt Q92536)
active: [11] -0.236
inactive: [1] 0.018 | [2] 0.022 | [3] -0.096 | [4] 0 | [5] -0.16 | [6] -0.056 | [7] -0.034 | [8] 0.027 | [9] 0.002 | [10] -0.047 | [12] 0.009 | [13] -0.001 | [14] -0.02 | [15] -0.069 | [16] 0.028 | [17] 0.073 | [18] 0.048 | [19] 0.033 | [20] 0.048

SPAG9 (UniProt O60271)
inactive: [1] 0.014 | [2] -0.037 | [3] -0.047 | [4] 0.003 | [5] 0.02 | [6] -0.044 | [7] 0.049 | [8] 0.034 | [9] 0.023 | [10] -0.011 | [11] 0.005 | [12] -0.041 | [13] -0.011 | [14] 0 | [15] -0.034 | [16] -0.034 | [17] -0.01 | [18] -0.031 | [19] -0.026 | [20] 0.041

SLC27A2 (UniProt O14975)
active: [8] 0.333
inactive: [1] 0 | [2] 0.005 | [3] -0.079 | [4] -0.015 | [5] 0.144 | [6] -0.006 | [7] 0.056 | [9] 0.015 | [10] -0.034 | [11] 0.089 | [12] -0.033 | [13] 0.032 | [14] 0.257 | [15] -0.034 | [16] 0.046 | [17] 0.156 | [18] -0.052 | [19] 0.112 | [20] 0.034

TBCD (UniProt Q9BTW9)
inactive: [1] 0.003 | [2] -0.056 | [3] -0.096 | [4] 0.05 | [5] -0.016 | [6] -0.056 | [7] 0 | [8] -0.031 | [9] 0.018 | [10] -0.007 | [11] -0.017 | [12] -0.063 | [13] 0.049 | [14] -0.091 | [15] -0.078 | [16] -0.006 | [17] 0.022 | [18] 0.023 | [19] -0.024 | [20] 0.04

THYN1 (UniProt Q9P016)
UniProt Q9P016, sequence (Q9P016 whole entry, looked up): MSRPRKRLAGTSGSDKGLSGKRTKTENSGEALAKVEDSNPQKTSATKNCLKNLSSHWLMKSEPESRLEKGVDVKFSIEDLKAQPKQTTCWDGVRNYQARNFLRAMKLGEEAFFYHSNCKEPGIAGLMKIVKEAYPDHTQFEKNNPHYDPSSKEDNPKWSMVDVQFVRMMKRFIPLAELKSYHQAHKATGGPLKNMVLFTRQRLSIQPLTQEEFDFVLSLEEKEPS
inactive: [1] -0.062 | [2] -0.022 | [3] -0.008 | [4] -0.006 | [5] 0.079 | [6] -0.002 | [7] 0.029 | [8] 0.072 | [9] 0 | [10] -0.029 | [11] -0.01 | [12] -0.009 | [13] 0.015 | [14] -0.011 | [15] -0.065 | [16] 0.035 | [17] 0.028 | [18] -0.007 | [19] -0.039 | [20] -0.032

SLC29A3 (UniProt Q9BZD2)
inactive: [1] 0.089 | [2] 0.056 | [3] 0.045 | [4] 0.092 | [5] 0.105 | [6] 0.013 | [7] -0.083 | [8] -0.018 | [9] -0.05 | [10] 0.055 | [11] 0.009 | [12] -0.258 | [13] -0.015 | [14] -0.113 | [15] 0 | [16] -0.08 | [17] -0.08 | [18] 0.019 | [19] -0.118

SORT1 (UniProt Q99523)
UniProt Q99523, sequence (Q99523 whole entry, looked up): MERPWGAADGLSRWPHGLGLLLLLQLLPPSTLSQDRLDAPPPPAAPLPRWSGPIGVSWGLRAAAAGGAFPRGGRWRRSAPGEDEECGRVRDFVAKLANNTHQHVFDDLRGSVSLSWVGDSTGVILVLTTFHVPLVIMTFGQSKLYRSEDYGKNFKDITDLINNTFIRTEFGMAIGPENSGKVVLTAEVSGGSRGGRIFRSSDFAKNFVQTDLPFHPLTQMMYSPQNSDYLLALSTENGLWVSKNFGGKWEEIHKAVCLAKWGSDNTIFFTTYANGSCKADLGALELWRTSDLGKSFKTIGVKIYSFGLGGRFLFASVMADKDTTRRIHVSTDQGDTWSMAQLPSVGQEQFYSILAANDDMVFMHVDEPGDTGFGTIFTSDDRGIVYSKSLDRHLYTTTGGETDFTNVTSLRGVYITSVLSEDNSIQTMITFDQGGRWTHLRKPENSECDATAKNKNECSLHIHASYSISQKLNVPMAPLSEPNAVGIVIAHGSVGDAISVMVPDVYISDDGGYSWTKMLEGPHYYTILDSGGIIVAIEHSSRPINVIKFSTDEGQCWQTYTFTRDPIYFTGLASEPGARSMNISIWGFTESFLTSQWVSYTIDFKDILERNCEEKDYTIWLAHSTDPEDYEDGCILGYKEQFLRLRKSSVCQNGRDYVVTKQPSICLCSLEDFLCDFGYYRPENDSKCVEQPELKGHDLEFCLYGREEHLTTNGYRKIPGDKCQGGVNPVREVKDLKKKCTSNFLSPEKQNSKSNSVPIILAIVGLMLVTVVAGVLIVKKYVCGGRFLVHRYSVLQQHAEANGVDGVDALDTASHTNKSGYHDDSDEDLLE
inactive: [1] 0.038 | [2] 0.017 | [3] 0.012 | [4] -0.011 | [5] 0.017 | [6] -0.033 | [7] 0 | [8] -0.027 | [9] -0.017 | [10] 0.014 | [11] 0.058 | [12] -0.066 | [13] 0.002 | [14] 0.008 | [15] -0.016 | [16] -0.032 | [17] 0.028 | [18] 0.056 | [19] 0.022 | [20] 0.003

— the supplement of paper PMC10849652
